From PubChem BioAssay AID2782 (National Center for Advancing Translational Sciences (NCATS), 2010)
Results filed as inconclusive are left out. Entries that show only a call come without a potency. Calls of active or inactive are those of the source. Calls come from the whole dose curve; as a rule, active = well fitted inhibition curve with a large enough effect in the polarisation, with a control signal flat (not every such curve was filed as active); inconclusive = small, poorly fitted or top-dose-only effect, or effect the other way, or a change in a side signal; inactive = no such curve, though single readings can be large or run the other way; the % refers to the polarisation.

test: Confirmation of Inhibitors Targeting the Menin-MLL Interaction in MLL Related Leukemias: Competition With Texas Red Labeled MLL-derived Mutant Peptide; conditions: fluorescence polarization, Texas Red MLL peptide displacement; series mostly up to 288 µM
From the text: qHTS Assay for Inhibitors Targeting the Menin-MLL Interaction in MLL Related Leukemias
NIH Chemical Genomics Center [NCGC]
NIH Molecular Libraries Probe Centers Network [MLPCN]
Assay Submitter (PI): Jolanta Grembecka, Tomasz Cierpicki, University of Virginia
Translocations of the MLL (Mixed Lineage Leukemia) gene are frequently found in human leukemias affecting both children and adults. Fusion of MLL to one of more than 60 genes results in generation of oncogenic proteins upregulating Hox genes, which are vital to blood cell development. Patients harboring fusion of the MLL gene suffer from aggressive leukemias and respond poorly to available therapies. All of the oncogenic fusion proteins have a preserved N-terminal fragment of MLL that has been identified to interact with menin. It has been recently discovered that association with menin is critical to the leukemogenic activity of the MLL fusion oncoproteins. Selective targeting of the menin-MLL interaction could provide an attractive therapeutic approach to develop novel drugs for MLL-related leukemias. Small molecules blocking the menin-MLL interaction should reverse the oncogenic potential of MLL fusion proteins.
We have developed and optimized a fluorescence polarization-based assay for the identification of Menin-MLL inhibitors. The assay was run employing two different MLL-derived peptides. The present assay uses a 12 amino acid peptide labeled with fluorescein at its N-terminus. This peptide consists of the menin high affinity binding motif from MLL and is potently bound by menin. Another peptide with a mutated sequence, labeled with Texas Red, was used in parallel as a less stringent screen for inhibitors.
The present assay was run to confirm the activity of hits from the primary screen using the peptide with a mutated sequence, labeled with Texas Red.
The Menin protein, the MLL-wild type (w.t.) derived peptide (N-terminal 12 amino acids), the MLL-derived peptide labeled with Texas Red and the MLL-w.t. peptide labeled with Fluorescein were kindly supplied by laboratory of Dr. Jolanta Grembecka, University of Virginia. All protein and peptide solutions were stored in single use aliquots at -80C. The Eu3+ Cyrptate-conjugated mouse monoclonal antibody anti-6 Histidine (Eu3+-AB) and the Streptavidin-XL665 conjugate (XL665) were purchased from Cisbio International (Bedford, MA). All antibody and XL665 conjugate solution stocks were stored in single use aliquots at -20C. The Buffer components for all assays were purchased from Sigma-Aldrich (St. Louis, MO) and Invitrogen (Carlsbad, CA).
1. FP reaction buffer: 50 mM Tris-HCl pH 7.5, 50 mM NaCl, 1mM DTT.
Before use, 0.05% BSA is added.
2. Menin protein, MLL-w.t. labeled with fluorescein, MLL-mutant peptide labeled with texas red.
Stored in singe use aliquots at -80C.
3. MLL-w.t. unlabeled peptide as positive control: 10 uM final in FP buffer.
1. Prepare Menin at 200 nM, MLL-w.t.-fluorescein at 25 nM, and MLL-mutant-texas red at 50 nM mixture in FP buffer.
2. Prepare Menin at 200 nM, MLL-w.t.-fluorescein at 25 nM, MLL-mutant-texas red at 50 nM, and 10 uM MLL-w.t. unlabeled mixture in FP buffer.
3. Prepare MLL-w.t.-fluorescein at 25 nM and MLL-mutant-texas red at 50 nM mixture in FP buffer.
3. Dispense 4 ul per well of reagent in step 1 in columns 2, 4 - 48 in a black 1536 well plate, dispense 4 ul per well of reagents from steps 2 and 3 in columns 1 and 3 respectively. Incubate plate at ambient for 15 minutes.
4. Transfer 23 nl per well of compound to plate and incubate at ambient for 1 hr.
5. Read fluorescence polarization for each label using the PerkinElmer Envision.
Envision protocol for fluorescein: FITC FP Dual Enh Mirror, Excitation filter 480, Emission filter (1) P-pol 535, Emission filter (2) S-pol 535
Envision protocol for texas red: FP Dual Enh Mirror, Excitation filter 555, Emission filter (1) P-pol 632, Emission filter (2) S-pol 632
Potency is the fitted concentration of half-maximal effect.

Row | Structure (SMILES) | Potency
1 | COc1ccc(C(O)P(=O)(Oc2ccccc2)Oc2ccccc2)cc1 (centres undefined) | inactive
2 | CCOP(=O)(OCC)C(NC(=O)c1ccccc1C)C(Cl)(Cl)Cl (centres undefined) | inactive
3 | CCCCCn1c(=O)c(C(=O)Nc2nc(CC(=O)OCC)cs2)c(O)c2ccccc21 | inactive
4 | COc1cc(/C=N/n2cnnc2)ccc1OC(=O)N(C)C | inactive
5 | O=C(Nc1ccc2ccccc2c1)c1nn(C23CC4CC(CC(C4)C2)C3)cc1Br | inactive
6 | CCCCn1c(=O)c(C(=O)Nc2ccsc2C(=O)OC)c(O)c2ccccc21 | 14.2 µM (active)
7 | C[C@@H]1CC[C@@]2(NC1)O[C@H]1C[C@H]3[C@@H]4CC=C5C[C@@H](O)CC[C@]5(C)[C@H]4CC[C@]3(C)[C@H]1[C@@H]2C | inactive
8 | C[N+](C)(C)CC#CCN1CCCC1=O | inactive
9 | O=C(O)CN1C(=O)CN=C(c2ccccn2)c2cc(Cl)ccc21 | inactive
10 | Cc1cc(C(=O)NP(=O)(N2CCOCC2)N2CCOCC2)c(C)n1C1CC1 | inactive
11 | OC12C3C4CC5C6C4C1C6C(C53)N2CCc1cccc(F)c1 (centres undefined) | inactive
12 | CC[C@]12C=CCN3CC[C@@]4(c5ccc(OC)cc5N(C)[C@H]4[C@@](O)(C(=O)OC)[C@@H]1OC(C)=O)C32 (some centres undefined) | inactive
13 | c1cc2cc(c1)C[n+]1ccc(c3ccccc31)NCc1ccc(cc1)CNc1cc[n+](c3ccccc13)C2 | 100 µM (active)
14 | O=C1NC(=O)C(=Cc2ccc3ccccc3c2)C(=O)N1 | inactive
